Test results reported in the supplement of paper PMC12282887.
± gives the standard deviation of the averaged measurements.

Test system: E. coli BW25113 marRABp lux reporter
Experiment: promoter activity interaction Z-score (Lux/OD deviation from empty-vector control); higher = stronger promoter induction by the compound
Procedure: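 E. coli BW25113 (wild type or ΔmarA/ΔsoxS/Δrob) carrying pTU175 luxCDABE promoter reporters was grown in LB in 384-well plates at 37°C with each of 94 compounds at 4 two-fold concentrations, in biological duplicates. Luminescence and OD600 were read every 30 min for 12 h and integrated as AUC over 8 h (0-8 h WT, 1-9 h mutants). Lux AUC was divided by OD AUC; the interaction score is the residual of a Huber robust fit of each promoter against the empty-vector control, then Z-transformed per promoter.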

Compound | promoter activity interaction Z-score (0.47 µg/ml, genetic background: wild type) | promoter activity interaction Z-score (0.47 µg/ml, genetic background: ΔmarA) | promoter activity interaction Z-score (0.47 µg/ml, genetic background: Δrob) | promoter activity interaction Z-score (0.47 µg/ml, genetic background: ΔsoxS) | promoter activity interaction Z-score (0.93 µg/ml, genetic background: wild type) | promoter activity interaction Z-score (0.93 µg/ml, genetic background: ΔmarA) | promoter activity interaction Z-score (0.93 µg/ml, genetic background: Δrob) | promoter activity interaction Z-score (0.93 µg/ml, genetic background: ΔsoxS) | promoter activity interaction Z-score (1.9 µg/ml, genetic background: wild type) | promoter activity interaction Z-score (1.9 µg/ml, genetic background: ΔmarA) | promoter activity interaction Z-score (1.9 µg/ml, genetic background: Δrob) | promoter activity interaction Z-score (1.9 µg/ml, genetic background: ΔsoxS) | promoter activity interaction Z-score (3.7 µg/ml, genetic background: wild type) | promoter activity interaction Z-score (3.7 µg/ml, genetic background: ΔmarA) | promoter activity interaction Z-score (3.7 µg/ml, genetic background: Δrob) | promoter activity interaction Z-score (3.7 µg/ml, genetic background: ΔsoxS) | promoter activity interaction Z-score (0.62 µg/ml, genetic background: wild type) | promoter activity interaction Z-score (0.62 µg/ml, genetic background: ΔmarA) | promoter activity interaction Z-score (0.62 µg/ml, genetic background: Δrob) | promoter activity interaction Z-score (0.62 µg/ml, genetic background: ΔsoxS) | promoter activity interaction Z-score (1.2 µg/ml, genetic background: wild type) | promoter activity interaction Z-score (1.2 µg/ml, genetic background: ΔmarA) | promoter activity interaction Z-score (1.2 µg/ml, genetic background: Δrob) | promoter activity interaction Z-score (1.2 µg/ml, genetic background: ΔsoxS) | promoter activity interaction Z-score (2.5 µg/ml, genetic background: wild type) | promoter activity interaction Z-score (2.5 µg/ml, genetic background: ΔmarA) | promoter activity interaction Z-score (2.5 µg/ml, genetic background: Δrob) | promoter activity interaction Z-score (2.5 µg/ml, genetic background: ΔsoxS) | promoter activity interaction Z-score (5 µg/ml, genetic background: wild type) | promoter activity interaction Z-score (5 µg/ml, genetic background: ΔmarA) | promoter activity interaction Z-score (5 µg/ml, genetic background: Δrob) | promoter activity interaction Z-score (5 µg/ml, genetic background: ΔsoxS)
CC1(C)S[C@@H]2[C@H](NC(=O)Cc3ccccc3)C(=O)N2[C@H]1C(=O)O [Penicillin G] | -0.0595 ± 0.01 | -0.219 ± 0.31 | -0.0723 ± 0.22 | 0.0424 ± 0.095 | 0.124 ± 0.25 | -0.178 ± 0.24 | -0.0814 ± 0.19 | 0.103 ± 0.11 | -0.36 ± 0.024 | -0.244 ± 0.026 | -0.221 ± 0.14 | 0.0691 ± 0.16 | -0.195 ± 0.22 | -0.122 ± 0.053 | 0.035 ± 0.11 | -0.0494 ± 0.053 | – | – | – | – | – | – | – | – | – | – | – | – | – | – | – | –
CN[C@@H]1[C@H](O)[C@H](NC)[C@H]2O[C@@]3(O)C(=O)C[C@@H](C)O[C@H]3O[C@@H]2[C@H]1O [Spectinomycin] | – | – | – | – | – | – | – | – | – | – | – | – | – | – | – | – | 0.174 ± 0.026 | 0.168 ± 0.75 | 0.332 ± 0.41 | -0.125 ± 0.11 | 0.433 ± 0.052 | 0.324 ± 0.39 | 0.402 ± 0.72 | 0.018 ± 0.043 | 0.0652 ± 0.25 | -0.102 ± 0.25 | -0.0628 ± 0.069 | -0.128 ± 0.04 | 0.205 ± 0.44 | 0.687 ± 1.1 | 0.305 ± 0.34 | 0.00851 ± 0.23
